ELG1 DNA repair: ELG1-dependent DNA repair inhibition. HEK293T ELG1-luciferase reporter, luminescence, 16 h; DNA damage induced by 5-fluorouridine. Potency, µM (doses to about 46.1 µM), usual class: inhibitors. hit rate 2.3% among 330,000; note: nearly all actives have a fitted effect of over 55% in size
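Overnight (16 hr) co-exposure of 2,000 cells/well to 5-fluorouridine and compound at 37 °C preceded detection. Luciferase was quantified via ONE-Glo luminescence; loss of signal denotes inhibition.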
SW480 rerep: induces DNA re-replication in SW480 colon adenocarcinoma cells | SW480 DNA re-replication, Hoechst DNA content imaging, 48 h | Potency, µM (top dose mostly 46.1 µM), most hits filed as activators | hit rate 1.8% among 340,000 | AID 624297; note: nearly all actives have a fitted effect of over 55% in size
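Readout is total intensity of Hoechst-stained nuclei, excited at 405 nm and collected at 500-530 nm. Compound treatment lasted 48 hr at 37 C in 5% CO2 before staining.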
KB-3-1 tox: KB-3-1 parental cell cytotoxicity; KB-3-1 viability, CellTiter-Glo ATP luminescence, 72 h; Potency, µM (top dose mostly 46.1 µM), hits mostly cytotoxic; hit rate 1.4% among 400,000; AID 1347075; note: nearly all actives have a fitted effect of over 60% in size
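Luminescent ATP read-out (CellTiter-Glo) measures survival of drug-naive KB-3-1 cells after 72 h compound exposure at 37 °C. Titration series was screened from lowest to highest concentration, with DMSO vehicle plates as background controls.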
MCF10A rerep: inducers of DNA re-replication in MCF 10A breast cells | MCF 10A DNA re-replication, Hoechst nuclear intensity, 48 h | Potency, µM (titrated, usually from 46.1 µM), most hits filed as activators | hit rate 2.9% among 350,000 | AID 624296; note: nearly all actives have a fitted effect of over 50% in size
KB-V1 MDR tox: KB-V1 MDR subline cytotoxicity. Potency, µM (titrated, usually from 46.1 µM), hits mostly cytotoxic. hit rate 3.4% among 400,000. AID 1347076. KB-V1 MDR cells viability, CellTiter-Glo, 72 h; note: nearly all actives have a fitted effect of over 60% in size
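Following 72 h at 37 degrees C with compound, KB-V1 cell viability was read by CellTiter-Glo luminescence, medium being phenol-red-free DMEM plus 10% FBS; concentration-response parameters came from normalized, curve-fitted qHTS data.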
Large screens that a line does not name were inactive; ! = not active in a repeat. A selection: hits, their analogues and other compounds. The true share with any hit is near 8.1%. Calls come from the whole dose curve; as a rule, active = well fitted curve in the direction sought with a large enough effect; inconclusive = small, poorly fitted or top-dose-only effect, or another doubt; inactive = no such curve, though single readings can be large; an effect the other way counts as inactive or inconclusive.

COc1cc2c(cc1OC)C(C)N(C(=O)Nc1ccc(F)cc1)CC2 (stereo not given)	ELG1 DNA repair inconclusive, SW480 rerep inconclusive, KB-3-1 tox 13µM, MCF10A rerep inconclusive, KB-V1 MDR tox 11.6µM
COc1ccc2[nH]c(=O)c(CN(Cc3cccs3)S(=O)(=O)c3cccc4nsnc34)cc2c1	ELG1 DNA repair 1.3µM, SW480 rerep inconclusive, KB-3-1 tox inconclusive, MCF10A rerep inconclusive, KB-V1 MDR tox inconclusive
CC(C)NC(=O)Nc1ccc2c(c1)C(=O)N([C@H](C)CO)C[C@H](C)[C@@H](CN(C)C(=O)Nc1ccccc1)O2	ELG1 DNA repair inconclusive
Oc1c(N=NC(=S)Nc2ccccc2F)c2ccccc2n1Cc1ccc(F)cc1	ELG1 DNA repair 5.2µM
O=C(NCc1ccccc1)c1cccc(COc2cc(Cl)ccc2Cl)c1	ELG1 DNA repair inconclusive, SW480 rerep inconclusive, KB-V1 MDR tox 21µM
Cc1ccc(C(c2nnnn2CCc2ccccc2)N2CCC(C)CC2)cc1 (stereo not given)	KB-3-1 tox inconclusive, MCF10A rerep inconclusive, KB-V1 MDR tox 18µM
COc1ccc(CCNC(=O)CSCc2ccc([N+](=O)[O-])cc2)cc1OC	none
NC(=O)Cc1nc(-c2ccc([N+](=O)[O-])cc2)cs1	ELG1 DNA repair 18.3µM
O=C(NNC(=O)c1cccc(S(=O)(=O)N2CCCCC2)c1)c1ccccc1	none
O=C(CNC(=O)c1ccc2c(c1)OCO2)N/N=C/c1cccc([N+](=O)[O-])c1	none
O/N=C/c1ccc(OCc2ccccc2F)c(Cl)c1	ELG1 DNA repair inconclusive, KB-3-1 tox inconclusive, MCF10A rerep inconclusive, KB-V1 MDR tox 16µM
c1ccc(-c2nc(N3CCCCCC3)c3ccccc3n2)nc1	ELG1 DNA repair 2.59µM, KB-3-1 tox 3.66µM, MCF10A rerep inconclusive, KB-V1 MDR tox inconclusive
CCCCCCSc1cc(-c2nc3ccc(C)cn3c2NCCCC)ccc1OC	ELG1 DNA repair inconclusive, SW480 rerep inconclusive, MCF10A rerep inconclusive, KB-V1 MDR tox inconclusive
CCc1ccc(NC(=O)N(Cc2cccnc2)Cc2ccco2)cc1	KB-V1 MDR tox 15µM
Cc1ccc(-c2csc3ncnc(Oc4cccc5ccc(C)nc45)c23)cc1	none
CCCCC(=O)N/N=C(C)/C=C/c1ccccc1F	ELG1 DNA repair inconclusive
Cc1[nH]c(C)c(S(=O)(=O)Nc2ccccc2Cl)c1C(=O)N1CCCC1	KB-V1 MDR tox inconclusive
S=C(NCCN1CCOCC1)Nc1ccc(-c2nc3ccccc3[nH]2)cc1	KB-3-1 tox inconclusive, MCF10A rerep 1.03µM
CC1=C(C(=O)OC2CCCC2)C(c2ccc(C)o2)C2=C(CC(c3cccs3)CC2=O)N1 (stereo not given)	SW480 rerep inconclusive, MCF10A rerep inconclusive, KB-V1 MDR tox 21µM
c1ccc(Oc2nc(-c3ccccn3)nc3ccccc23)cc1	ELG1 DNA repair inconclusive, SW480 rerep 21µM, KB-3-1 tox inconclusive, MCF10A rerep inconclusive
O=C(CN1C(=O)/C(=C\c2cccc(Cl)c2)Sc2ccccc21)NCCCN1CCOCC1	SW480 rerep inconclusive, MCF10A rerep 21µM
Cc1noc(C)c1NC(=O)N(C)C[C@H]1Oc2c(NC(=O)Cc3ccccc3)cccc2C(=O)N([C@H](C)CO)C[C@@H]1C	none
O=C(NCCCN1CCN(CCCNC(=O)c2cccc(Cl)c2)CC1)c1cccc(Cl)c1	MCF10A rerep inconclusive, KB-V1 MDR tox inconclusive
N#Cc1c(NC(=O)Cn2cnc3ccccc3c2=O)oc(-c2ccccc2)c1-c1ccccc1	none
CCCn1c(SCC(=O)NC2CC2)nnc1-c1cccs1	SW480 rerep inconclusive
N#Cc1c(Oc2ccc3ccccc3c2)sc(C(=O)c2ccccc2)c1N	ELG1 DNA repair 11.6µM, KB-3-1 tox inconclusive, MCF10A rerep inconclusive
O=S(=O)(NCC(Nc1ccc(Cl)cc1)c1ccccc1)c1ccccc1 (stereo not given)	SW480 rerep inconclusive, KB-3-1 tox inconclusive, MCF10A rerep 4.6µM, KB-V1 MDR tox 18µM!
COc1ccc2cc(C3CC(c4ccco4)=NN3S(=O)(=O)c3ccccc3)c(Cl)nc2c1 (stereo not given)	KB-V1 MDR tox 15µM
CC(C)=NOCC(=O)Nn1c(COc2c(C)cccc2C)nc2ccccc2c1=O	none
COc1ccc(-n2c(SCC(=O)NC3CCCCC3)nc3ccsc3c2=O)cc1	KB-V1 MDR tox 2.1µM
COc1ccc(CCNC(=O)c2cc3c(=O)n4ccccc4nc3n(CC3CCCO3)c2=N)cc1 (stereo not given)	MCF10A rerep inconclusive (no result: ELG1 DNA repair)
COc1cccc(CN2CCc3ccc(NC(=O)CCc4ccc(C)cc4)cc3C2)c1O	ELG1 DNA repair inconclusive
NNc1nc2ccc(Cl)cc2s1	ELG1 DNA repair inconclusive, SW480 rerep inconclusive, KB-3-1 tox inconclusive, MCF10A rerep 21µM, KB-V1 MDR tox inconclusive
CC1CC(C)CN(C(=O)c2ccc3ncsc3c2)C1 (stereo not given)	KB-V1 MDR tox inconclusive
Cc1ccc(C(=O)Nc2ccc(Br)cc2)cc1S(=O)(=O)N1CCOCC1	KB-3-1 tox 10.3µM, KB-V1 MDR tox 4.11µM (no result: ELG1 DNA repair, SW480 rerep, MCF10A rerep)
CCOC(=O)c1[nH]c(C=O)c(C(=O)OCC)c1C	SW480 rerep 5.8µM, MCF10A rerep 11.6µM, KB-V1 MDR tox inconclusive
CCS(=O)(=O)CCSc1nc2ccccc2s1	none
C/C(=N\N=C\c1ccccc1F)c1nnn(-c2nonc2N)c1C	ELG1 DNA repair inconclusive, KB-V1 MDR tox inconclusive
CCN1CCN(Cc2ccc(NC(=O)c3cc(NC(=O)C(=O)c4c[nH]c5ccccc45)cc(OC)c3)cc2C(F)(F)F)CC1	SW480 rerep inconclusive, KB-3-1 tox inconclusive, MCF10A rerep inconclusive, KB-V1 MDR tox inconclusive
CN=c1scc(-c2ccc(F)cc2)n1/N=C/c1ccc(O)c(O)c1	ELG1 DNA repair inconclusive, SW480 rerep 15µM, KB-3-1 tox inconclusive, MCF10A rerep inconclusive
CCOC(=O)N1CCN(CC(O)COC2CC(C)CCC2C(C)C)CC1 (stereo not given)	MCF10A rerep inconclusive
O=C(NCc1cccnc1)C1CCCN(S(=O)(=O)c2ccc(Br)cc2)C1 (stereo not given)	KB-V1 MDR tox inconclusive (no result: ELG1 DNA repair)
C=CCOC(=O)C1=C(C)NC(SCC(=O)Nc2nccs2)=C(C#N)C1c1ccc(Cl)cc1 (stereo not given)	ELG1 DNA repair inconclusive, SW480 rerep 1.58µM, KB-3-1 tox inconclusive, MCF10A rerep 1µM
c1cc2c(cn1)cnc1cscc12	ELG1 DNA repair 8.2µM, KB-3-1 tox inconclusive
Cc1ccc(NC(=S)NCc2cccn2C)cc1	SW480 rerep 21µM, KB-V1 MDR tox inconclusive
Fc1ccccc1-c1nc2nc3ccccc3nc2n1CC1CCCO1 (stereo not given)	none

Compound activity: PubChem BioAssay, National Center for Advancing Translational Sciences (NCATS)
